Assay results as given in PubChem BioAssay (NCATS).
Records with an inconclusive call do not appear. Active and inactive are the calls of the source. Calls come from the whole dose curve; as a rule, active = well fitted curve in the direction sought with a large enough effect; inconclusive = small, poorly fitted or top-dose-only effect, or another doubt; inactive = no such curve, though single readings can be large; an effect the other way counts as inactive or inconclusive.

Experiments:
[1] = biological target: Glutathione peroxidase 1 (Homo sapiens) (UniProt P07203); experiment: Primary qHTS Assay for Inhibitors of Recombinant Selenoprotein Glutathione Peroxidase 1 (GPX1) (AID 1845191); note: nearly all actives have a fitted effect of over 65% in size; note: potency is the fitted concentration of half-maximal effect; for activity, negative = inhibition: % is set by controls: 0 for no effect and ±100 for the full control effect
Chain of Glutathione peroxidase 1 (Homo sapiens) (P07203 whole entry, looked up): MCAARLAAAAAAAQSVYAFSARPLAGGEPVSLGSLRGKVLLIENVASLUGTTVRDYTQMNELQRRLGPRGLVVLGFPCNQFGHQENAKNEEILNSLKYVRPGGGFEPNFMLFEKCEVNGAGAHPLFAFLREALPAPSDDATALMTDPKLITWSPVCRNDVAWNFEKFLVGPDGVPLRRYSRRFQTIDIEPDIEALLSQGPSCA
How it was run: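 GPX1 10 nM, GR 100 nM, GSH 1 mM, NADPH 0.5 mM, CHP 0.5 mM (final). 30-min cpd preincubation, RT. Ex340/Em450 read t=0, t=15 min.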

[2] = biological target: Phospholipid hydroperoxide glutathione peroxidase GPX4 (Homo sapiens) (UniProt P36969); experiment: Primary qHTS Assay for Inhibitors of Recombinant Selenoprotein Glutathione Peroxidase 4 (GPX4) (AID 1845192); note: nearly all actives have a fitted effect of over 65% in size; note: potency is the fitted concentration of half-maximal effect; for activity change, negative = inhibition: series mostly up to about 50 µM; % is set by controls: 0 for no effect and ±100 for the full control effect
Chain of Phospholipid hydroperoxide glutathione peroxidase GPX4 (Homo sapiens) (P36969 whole entry, looked up): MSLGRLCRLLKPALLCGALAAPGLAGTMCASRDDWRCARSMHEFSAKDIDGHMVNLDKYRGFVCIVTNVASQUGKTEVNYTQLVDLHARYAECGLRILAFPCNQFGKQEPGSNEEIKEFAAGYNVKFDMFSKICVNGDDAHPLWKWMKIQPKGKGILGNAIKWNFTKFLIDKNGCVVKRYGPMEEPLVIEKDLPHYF
How it was run: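 qHTS, GR-coupled: GPX4 200 nM + cpd 30 min RT → GSH 1 mM, NADPH 0.5 mM, GR 100 nM → CHP 0.5 mM start; fluor 340/450 at t0 and t15 min; no-enzyme wells as control.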

[3] = biological target: Luciferin 4-monooxygenase (Photinus pyralis) (UniProt P08659); experiment: Primary firefly luciferase (FLuc) qHTS assay for identification of artifact compounds. (AID 1845220); note: nearly all actives have a fitted effect of over 60% in size; note: potency is the fitted concentration of half-maximal effect;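 for activity change, negative = inhibition: series mostly up to about 54 µM; plate controls were DMSO vehicle for no effect and no enzyme for full effect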
How it was run: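 qHTS, 15 min compound preincubation with substrate (10 uM luciferin, 10 uM ATP) at RT, then 10 nM FLuc; 5 min; luminescence; % inhibition vs no-enzyme/DMSO controls, 4-parameter Hill fit.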

[4] = Primary fluorescence-based thiol-reactive (MSTI) qHTS assay for identification of artifact compounds. (AID 1845221); note: nearly all actives have a fitted effect of over 65% in size; note: potency is the fitted concentration of half-maximal effect;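 for activity change, negative = thiol reactive: series mostly up to about 54 µM; thiol-reactive compounds lower the probe fluorescence signal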
How it was run: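 A multi-concentration qHTS design tested compounds against 4 uM MSTI, pH 7.4 phosphate-buffered saline. Plates were protected from light for 1 h at room temperature before imaging fluorescence.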

[5] = test system: Nanoluciferase (engineered Oplophorus gracilirostris luciferase); experiment: Primary Nanoluciferase (NLuc) qHTS assay for identification of artifact compounds. (AID 1845222); note: series mostly up to about 54 µM
How it was run: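 Luminescence read-out of secreted NLuc in S16 cell conditioned medium (1:55); compounds tested with 15 min RT preincubation, then Nano-Glo substrate 1:100, 5 min. % inhibition vs no-enzyme and DMSO controls, 4-parameter Hill fit.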

[6] = Primary redox qHTS assay for identification of artifact compounds. (AID 1845223);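 note: 0% = DMSO and 100% = reference compound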
How it was run: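 Redox-cycling detection via DTT (250 uM final) oxidation coupled to Amplex Red (25 uM)/HRP (250 mU/mL) in HBSS. 15 min preincubation plus 30 min after DTT, room temperature. Ex/Em 525/598 nm; 4-parameter Hill fit against DMSO and 10 uM DA3003.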

C[C@@H]1O[C@@H](O[C@H]2[C@H](O)[C@@H](O)[C@H](OC3CCC4(C)C5CCC(C)(C(CO)OC6OC(CO)C(O)C(O)C6O)CC5=CCC4C3(C)C)O[C@@H]2CO)[C@H](O)[C@H](O)[C@H]1O (some centres not stated)
inactive: Potency [1] | Potency [2] | Potency [3] | Potency [4] | Potency [5] | Potency [6]

CCC(Nc1ncnc2nc[nH]c12)c1nc2cccc(F)c2c(=O)n1-c1ccccc1 (configuration not stated)
inactive: Potency [1] | Potency [2] | Potency [3] | Potency [4] | Potency [5] | Potency [6]

COc1ccc(Cl)c(Nc2nc3ccccc3nc2NS(=O)(=O)c2cccc(NC(=O)C(C)(C)N)c2)c1
inactive: Potency [1] | Potency [2] | Potency [3] | Potency [4] | Potency [5] | Potency [6]

COc1ccc(CN2C(=O)C(=O)c3cc(S(=O)(=O)N4CCC[C@H]4COc4cccnc4)ccc32)cc1
inactive: Potency [3] | Potency [4] | Potency [5] | Potency [6]
active: Potency [1] 22.7 µM | Potency [2] 25.5 µM

C=C1CC[C@@H]2[C@@](C)(CO[C@@H]3O[C@H](CO)C(O)[C@H](O)C3O)[C@H](O)CC[C@@]2(C)[C@@H]1CC/C(C)=C/CO (some centres not stated)
inactive: Potency [1] | Potency [2] | activity change, negative = inhibition [3] -1.11% [at 11.6 µM] | activity change, negative = thiol reactive [4] 21.9% [at 11.5 µM] | activity, negative = inhibition [5] 2.18% [at 11.6 µM] | redox activity (% of DA3003) [6] 11.9% [at 11.5 µM]

CCC(CC)C(=O)Nc1sc2c(c1C#N)CCC(C(C)(C)CC)C2 (configuration not stated)
inactive: Potency [1] | Potency [2] | Potency [3] | Potency [4] | Potency [5] | Potency [6]

C/C1=C\[C@H]2OC(=O)[C@@H](C)[C@@H]2CC/C(C(=O)O)=C/CC1
active: Potency [4] 11.9 µM
inactive: Potency [1] | Potency [2] | Potency [3] | Potency [5] | Potency [6]

COc1cc2occc2c(O[C@@H]2O[C@H](CO)[C@@H](O)[C@H](O)[C@H]2O)c1CCC(=O)O
active: Potency [1] 11.1 µM | Potency [2] 11.1 µM | Potency [4] 5.19 µM
inactive: Potency [3] | Potency [5] | Potency [6]

N#Cc1cc(F)cc(-c2nc(-c3ccccn3)no2)c1
active: Potency [3] 7.57 µM
inactive: Potency [1] | Potency [2] | Potency [4] | Potency [5] | Potency [6]

C[C@@H]1O[C@@H](O[C@H]2[C@H](OC(=O)[C@]34CCC(C)(C)C[C@H]3C3=CCC5[C@@]6(C)C[C@H](O)[C@H](O[C@@H]7O[C@H](CO)[C@@H](O)[C@H](O)[C@H]7O)[C@@](C)(CO)C6[C@H](O)C[C@@]5(C)[C@]3(C)C[C@H]4O)OC[C@H](O)[C@@H]2O)[C@H](O)[C@H](O)[C@H]1O[C@@H]1OC[C@@H](O)[C@H](O[C@H]2OC[C@](O)(CO)[C@H]2O)[C@H]1O (some centres not stated)
inactive: outcome [1] inactive [at 9.52 µM] | activity change, negative = inhibition [2] 1.35% [at 9.73 µM] | activity change, negative = inhibition [3] 2.14% [at 11.6 µM] | activity change, negative = thiol reactive [4] 482% [at 11.5 µM] | activity, negative = inhibition [5] 4.86% [at 11.6 µM] | redox activity (% of DA3003) [6] 4.44% [at 11.5 µM]

O=C(c1cn(Cc2cncn2Cc2ccc(Br)cc2)cc1-c1cccc2ccccc12)N1CCOCC1
inactive: Potency [1] | Potency [2] | Potency [3] | Potency [4] | Potency [5] | Potency [6]

COc1c2cc(c(O)c1OC)-c1cc(ccc1O)CCC(O)CCCC2 (configuration not stated)
inactive: Potency [1] | Potency [2] | Potency [3] | Potency [4] | Potency [5] | Potency [6]

CC1(C)CCCC2(C)C(C(=O)O)=CCC12 (configuration not stated)
inactive: Potency [1] | Potency [2] | Potency [3] | Potency [4] | Potency [5] | Potency [6]

Clc1cc2c(NC3CCCC3)nnc(-c3ccncc3)c2cc1Cl
inactive: Potency [1] | Potency [2] | Potency [3] | Potency [4] | Potency [5] | Potency [6]

C[C@]12C[C@@H](O)[C@@H]3C[C@@]1(O[C@@H]1O[C@H](CO)[C@@H](O)[C@H](O)[C@H]1O)[C@]3(COC(=O)c1ccccc1)C(=O)O2
active: Potency [4] 13 µM
inactive: Potency [1] | Potency [2] | Potency [3] | Potency [5] | Potency [6]

C[C@H](Nc1ncnc2nc[nH]c12)c1cc2ccc(F)cc2nc1-c1ccccn1
inactive: Potency [1] | Potency [2] | Potency [3] | Potency [4] | Potency [5] | Potency [6]

CC(C)(C)NCCCNC(=O)c1cccc(Br)c1
inactive: Potency [1] | Potency [2] | Potency [3] | Potency [4] | Potency [5] | Potency [6]

COCCOc1ccc(N2CCN(CCn3ncc4c3nc(N)n3nc(-c5ccco5)nc43)CC2)cc1
inactive: Potency [1] | Potency [2] | Potency [3] | Potency [4] | Potency [5] | Potency [6]

CC(C)S(=O)(=O)NC[C@H](C)c1ccc(NC(=O)c2cc(F)cc(F)c2)cc1
inactive: Potency [1] | Potency [2] | Potency [3] | Potency [4] | Potency [5] | Potency [6]

CC#CC(=O)N1CCC[C@H]1c1nc(-c2ccc(C(=O)Nc3ccccn3)cc2)c2c(N)nccn12
inactive: Potency [1] | Potency [2] | Potency [3] | Potency [4] | Potency [5] | Potency [6]

CC1(C)CC(=O)C2=C(C1)NC(=S)NC2c1cccc(O)c1 (configuration not stated)
inactive: Potency [1] | Potency [2] | Potency [3] | Potency [4] | Potency [5] | Potency [6]

CN[C@H](C(=O)N[C@H](C(=O)N(C)[C@H](/C=C(\C)C(=O)O)C(C)C)C(C)(C)C)C(C)(C)c1ccccc1
inactive: Potency [1] | Potency [2] | Potency [3] | Potency [4] | Potency [5] | Potency [6]

CCOc1cc2ncc(C#N)c(Nc3ccc(F)c(Cl)c3)c2cc1NC(=O)/C=C/CN(C)C
inactive: Potency [1] | Potency [2] | Potency [3] | Potency [4] | Potency [5] | Potency [6]

O=S(=O)(c1ccccc1)c1cnc2c(N3CCNCC3)cccc2c1
inactive: Potency [1] | Potency [2] | Potency [3] | Potency [4] | Potency [5] | Potency [6]

CC(=O)O[C@@H]1[C@H](O)[C@@H](O[C@@H]2O[C@@H](C)[C@H](O[C@@H]3OC[C@@H](O)[C@H](O[C@@H]4OC[C@@H](O)[C@H](O)[C@H]4O)[C@H]3O)[C@@H](O[C@@H]3O[C@H](CO)[C@@H](O)[C@H](O)[C@H]3O)[C@H]2O)[C@H](OC(=O)[C@]23CCC(C)(C)C[C@H]2C2=CCC4[C@@]5(C)CC[C@H](O[C@@H]6O[C@H](C(=O)O)[C@@H](O)[C@H](O[C@@H]7OC[C@@H](O)[C@H](O)[C@H]7O)[C@H]6O[C@@H]6O[C@H](CO)[C@H](O)[C@H](O)[C@H]6O)[C@@](C)(C=O)C5CC[C@@]4(C)[C@]2(C)CC3)O[C@@H]1C (some centres not stated)
inactive: activity, negative = inhibition [1] -4.56% [at 9.52 µM] | activity change, negative = inhibition [2] 2.64% [at 9.73 µM] | activity change, negative = inhibition [3] 3.61% [at 6.45 µM] | activity change, negative = thiol reactive [4] 306% [at 6.41 µM] | activity, negative = inhibition [5] 0% [at 6.45 µM] | redox activity (% of DA3003) [6] -0.0347% [at 6.41 µM]

C=C1CC2C(C)(CCC(=O)O)C(C(C)(C)O)CCC2(C)C2C(=O)OC(C)(C(=O)OC)C(=O)C12C (configuration not stated)
inactive: Potency [1] | Potency [2] | Potency [3] | Potency [4] | Potency [5] | Potency [6]

CC1(C)CCC[C@@]2(C)C1[C@H](OC(=O)/C=C/C=C/C(=O)O)C=C1COC(=O)[C@@]12O (some centres not stated)
inactive: Potency [1] | Potency [2] | Potency [3] | Potency [4] | Potency [5] | Potency [6]

C/C(=C\C=C\C(C)C1CCC2(C)C3CCC4C(C)(C)C(=O)CCC45CC35CCC12C)C(=O)O (configuration not stated)
inactive: Potency [1] | Potency [2] | Potency [3] | Potency [4] | Potency [5] | Potency [6]

CS(=O)(=O)N(CC(=O)NCC1CC1)c1cc(C(F)(F)F)ccc1Cl
inactive: Potency [1] | Potency [2] | Potency [3] | Potency [4] | Potency [5] | Potency [6]

CN(C)CC1CCOC1(c1ccccc1)c1ccccc1 (configuration not stated)
inactive: Potency [1] | Potency [2] | Potency [3] | Potency [4] | Potency [5] | Potency [6]

COc1ccc(CCO[C@@H]2CCCC[C@H]2N2CC[C@@H](O)C2)cc1OC
inactive: Potency [1] | Potency [2] | Potency [3] | Potency [4] | Potency [5] | Potency [6]

COc1ccc(CCO[C@@H]2O[C@H](CO[C@@H]3OC[C@H](O)[C@H](O)[C@H]3O)[C@@H](O)[C@H](O)[C@H]2O)cc1
inactive: Potency [1] | Potency [2] | Potency [3] | Potency [5] | Potency [6]
active: Potency [4] 10.3 µM
